Inconclusive results are not listed. Entries that show only a call come without a potency. Active and inactive are the calls of the source. Calls come from the whole dose curve; as a rule, active = well fitted inhibition curve with a large enough effect; inconclusive = small, poorly fitted or top-dose-only effect; inactive = flat fitted curve, though single readings scatter. Residues, ends and D or L forms follow the SMILES beside them. *: point of attachment. Cbz = O=C(OCc1ccccc1)*

The assay deals with Zika virus NS2B-NS3 protease. Nature of the assay: Primary screen GU AMC qHTS for Zika virus inhibitors (AID 1347154). Note: nearly all actives have a fitted effect of over 70% in size. The settings on record: Zika NS2B-NS3 unlinked protease, AMC fluorogenic substrate; series mostly up to 54.1 µM. A digest of the protocol:
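Fluorogenic AMC-substrate cleavage by noncovalent NS2B-NS3 protease complex (25 nM, pH 8.0 Tris buffer with Tween 20) followed for 15 minutes at room temperature (~20% conversion). Percent inhibition from ex340/em450 signal change, fitted by 4-parameter Hill equation.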
In the case of `O=S(=O)(O)CCSSCCS(=O)(=O)O`, the Potency result is “inactive”.
Take `C=CC(=O)N1CCc2ccc(-n3c(=O)ccc4cnc5ccc(-c6cnn(C)c6)cc5c43)cc21`: the Potency result was “inactive”.
Take `CC(C)C[C@@H](C=O)NC(=O)[C@H](CC(C)C)NC(=O)[C@H](CC(C)C)NC(=O)OCc1ccccc1` (Cbz-Leu-Leu-Leu-aldehyde): the Potency entry is “inactive”.
As to `CN(C)c1ccc(C(=O)NCCCCCCC(=O)NO)cc1`, the Potency entry is “inactive”.
For `CC(C(C)N1CC(=O)NC(=O)C1)N1CC(=O)NC(=O)C1` (stereo not drawn) the value was “inactive”; for `NS(=O)(=O)OC[C@@H]1C[C@@H](n2ccc3c(N[C@H]4CCc5ccccc54)ncnc32)C[C@H]1O`, “inactive”; for `CC(=O)O[C@@]12CO[C@H]1C[C@H](O)[C@@]1(C)C(=O)[C@H](O)C3=C(C)[C@@H](OC(=O)C(O)[C@@H](NC(=O)OC(C)(C)C)c4ccccc4)C[C@@](O)([C@@H](OC(=O)c4ccccc4)[C@@H]21)C3(C)C` (stereo partly drawn), “inactive”.
Under `Cc1cc(Nc2ncc3c(n2)N(C)C(=O)N(c2cc(NC(=O)c4cccc(C(F)(F)F)c4)ccc2C)C3)n(C)n1` stands “inactive”.
